Results published in PubChem BioAssay (NCATS).
Inconclusive results are not listed. Entries that show only a call come without a potency. Activity calls are given as the source filed them. Unless noted, the call rests on the fitted dose curve; in most records, active means well fitted curve in the direction sought with a large enough effect; inconclusive means small, poorly fitted or top-dose-only effect, or another doubt; inactive means no such curve, though single readings can be large; an effect the other way counts as inactive or inconclusive.

Tests used:
[1] = Cytometry Cell-Based qHTS for Inhibitors of the mTORC1 Signaling Pathway in MEF cells (AID 2668); further: potency means the concentration at half of the fitted maximal effect
How it was run: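 Read-out: phospho-rpS6 Ser235/236 immunofluorescence normalized to propidium iodide intensity, scored as % active cells against a rapamycin (7.5 nM) threshold. Cells: Tsc2-/-, p53-/- MEFs stably expressing WT Tsc2, compound-treated 24 hrs at 37 degree Celsius.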

[2] = target: Ubiquitin carboxyl-terminal hydrolase 2 (Homo sapiens) (UniProt O75604); assay: qHTS Validation Assay for Inhibitors of Ubiquitin-specific Protease USP2a Using CHOP2 as the Reporter (AID 463106)
How it was run: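 10nM USP2 core + cpd, 30min RT; add 25nM Ub-CHOP2/25nM substrate; 60min RT; FI 485/531nm. Buffer Tris pH 8.0, CaCl2, BME, CHAPS. Norm. to NEM = 100% inhibition; time-zero read flags fluorescent artifacts.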

[3] = target: DNA polymerase III PolC-type (Bacillus subtilis (strain 168)) (UniProt P13267); assay: qHTS Validation Assay for the Inhibitors of DNA Replication in Gram-Positive Bacteria (AID 485295);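 further: reconstituted holoenzyme with PolC plus beta clamp SSB and primase; PicoGreen fluorescence of double-stranded DNA made on primed circular M13 template; series mostly up to about 57 µM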
How it was run: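 PicoGreen fluorescence (ex 480–485/em 535–540 nm) reports dsDNA synthesized on ssM13Gori template with dNTPs/NTPs. Enzyme: holoenzyme rebuilt from purified PolC, beta subunit, SSB and primase. Compound preincubated before substrate addition; RT throughout.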

[4] = target: Tumor susceptibility gene 101 protein (Homo sapiens) (UniProt Q99816); assay: qHTS Validation Assay for Iinhibitors of HIV-1 Budding by Blocking the Interaction of PTAP/TSG101 (AID 485342; calls by dose curve)
Chain of Tumor susceptibility gene 101 protein (Homo sapiens) (Q99816 whole entry, looked up, the tested form may be a part): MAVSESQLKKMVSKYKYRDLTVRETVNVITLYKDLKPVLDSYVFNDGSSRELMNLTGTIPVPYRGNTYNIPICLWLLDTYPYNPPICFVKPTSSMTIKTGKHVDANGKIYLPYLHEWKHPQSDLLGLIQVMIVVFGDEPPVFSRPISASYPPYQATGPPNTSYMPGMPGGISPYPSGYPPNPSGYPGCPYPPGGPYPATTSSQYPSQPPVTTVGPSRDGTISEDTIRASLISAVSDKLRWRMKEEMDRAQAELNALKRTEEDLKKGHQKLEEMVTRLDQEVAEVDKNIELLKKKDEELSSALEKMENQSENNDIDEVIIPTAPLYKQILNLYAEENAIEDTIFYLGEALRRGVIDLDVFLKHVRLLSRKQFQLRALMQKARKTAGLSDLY
How it was run: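 FP read-out: FITC-PTAP peptide, 50 nM final, binding Tsg101 binding domain, 10 uM final; 20 min r.t.; 10 mM HEPES pH 7.5, 0.15 M NaCl, 0.01% Tween 20, 3 mM EDTA, 0.1 mM TCEP.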

[5] = qHTS Validation Assay to Find Inhibitors of Chronic Active B-Cell Receptor Signaling (AID 485345; active means well fitted curve in the direction sought with a large enough effect in the main read-out, with a control signal flat, not every such curve was filed as active)
How it was run: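 Read-out: ratio of filter-corrected green (IkappaBalpha fusion) to red (native) luciferase signal in doxycycline-induced TMD8 cells after 4 h at 37C. Titration spanned 46 uM–3 nM; Data were normalised to basal cells and 10 uM MG-132 wells.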

[6] = target: Beta-2 adrenergic receptor (Homo sapiens) (UniProt P07550); assay: qHTS validation assay of beta-arrestin-biased ligands of beta2-adrenergic receptor (AID 485366)
How it was run: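 Tango cells expressing recombinant beta2-AR and beta-arrestin with tTA-driven luciferase, in DMEM with 1% FBS. Compounds were titrated up to 46 microM for 18 hr at 37 degrees C. Luminescence was read 15 min after substrate; curves were fitted and class-assigned.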

[7] = target: Thioredoxin reductase 1, cytoplasmic (Rattus norvegicus) (UniProt O89049); assay: qHTS Assay for Substrates of Mammalian Selenoprotein Thioredoxin Reductase 1 (TrxR1) (AID 488772);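 further: NADPH fluorescence in the first read after selenite addition and not the 8 min delta; series mostly up to about 57 µM; a drop in NADPH fluorescence below the no-compound background marks a TrxR1 substrate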
Chain of Thioredoxin reductase 1, cytoplasmic (Rattus norvegicus) (O89049 whole entry, looked up): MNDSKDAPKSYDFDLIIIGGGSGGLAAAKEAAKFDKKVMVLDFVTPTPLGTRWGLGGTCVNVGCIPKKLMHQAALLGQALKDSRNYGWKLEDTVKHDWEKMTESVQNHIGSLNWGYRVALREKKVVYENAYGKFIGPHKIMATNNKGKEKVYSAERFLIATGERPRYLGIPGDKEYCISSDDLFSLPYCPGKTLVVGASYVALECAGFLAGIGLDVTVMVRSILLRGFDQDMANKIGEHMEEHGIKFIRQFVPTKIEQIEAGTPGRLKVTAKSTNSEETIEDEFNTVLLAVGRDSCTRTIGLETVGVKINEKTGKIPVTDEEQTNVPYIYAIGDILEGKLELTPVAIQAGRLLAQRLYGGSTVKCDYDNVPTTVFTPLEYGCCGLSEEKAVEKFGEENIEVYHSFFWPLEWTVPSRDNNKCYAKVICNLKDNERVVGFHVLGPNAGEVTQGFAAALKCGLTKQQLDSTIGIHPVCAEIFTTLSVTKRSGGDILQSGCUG
How it was run: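 Quantitative HTS in Tris-HCl buffer at pH 7.5 with EDTA and Tween-20, using rat TrxR1, 400 uM NADPH and 400 uM selenite (final). A fall in initial NADPH fluorescence relative to background marked substrate behaviour.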

[8] = target: Thioredoxin reductase 1, cytoplasmic (Rattus norvegicus) (UniProt O89049); assay: qHTS Assay for Inhibitors of Mammalian Selenoprotein Thioredoxin Reductase 1 (TrxR1) (AID 488773); settings: Potency: inhibition;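 further: drop in NADPH fluorescence over an 8 min run after selenite addition; series mostly up to about 57 µM; nearly all actives have a fitted effect of over 40% in size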
How it was run: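 Steps: enzyme (90 nM) plus NADPH (400 uM final), 5 min at ~22 deg C; compound added, 15 min; selenite (400 uM final) added; fluorescence followed for 8 min. Concentration-response curves derived from the normalized delta values.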

[9] = target: Flap endonuclease 1 (Homo sapiens) (UniProt P39748); assay: qHTS Validation Assay for the Inhibitors of Human Flap endonuclease 1 (FEN1) (AID 488816); further: potency means the concentration at half of the fitted maximal effect
Chain of Flap endonuclease 1 (Homo sapiens) (P39748 whole entry, looked up): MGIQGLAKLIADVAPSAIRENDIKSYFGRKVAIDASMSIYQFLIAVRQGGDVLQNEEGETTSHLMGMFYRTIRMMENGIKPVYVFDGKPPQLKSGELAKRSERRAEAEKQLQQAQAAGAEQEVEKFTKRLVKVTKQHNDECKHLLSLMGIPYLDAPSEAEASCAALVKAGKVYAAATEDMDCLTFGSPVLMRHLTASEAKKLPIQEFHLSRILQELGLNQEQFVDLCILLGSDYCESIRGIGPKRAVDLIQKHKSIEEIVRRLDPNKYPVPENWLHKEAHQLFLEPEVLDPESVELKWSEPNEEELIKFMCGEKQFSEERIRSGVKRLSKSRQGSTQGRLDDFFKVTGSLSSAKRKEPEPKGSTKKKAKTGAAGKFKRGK
How it was run: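 Readings taken at 0 and 15 min after starting the reaction with 50 nM (final) substrate supplied the signal. Compounds had first sat with 10 nM FEN1 reagent for 15 min at room temperature. Values come from Hill-equation concentration-response fits.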

[10] = target: Chromobox protein homolog 1 (Homo sapiens) (UniProt P83916); assay: qHTS Validation Assay for Inhibitors of HP1-beta Chromodomain Interactions with Methylated Histone Tails (AID 488953); further: nearly all actives have a fitted effect of over 50% in size; further: potency means the concentration at half of the fitted maximal effect
Chain of Chromobox protein homolog 1 (Homo sapiens) (P83916 whole entry, looked up): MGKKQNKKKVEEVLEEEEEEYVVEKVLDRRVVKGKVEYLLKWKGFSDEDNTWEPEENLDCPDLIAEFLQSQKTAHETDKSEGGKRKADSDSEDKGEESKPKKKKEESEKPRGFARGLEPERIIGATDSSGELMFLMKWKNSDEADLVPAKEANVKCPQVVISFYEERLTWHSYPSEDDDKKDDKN
How it was run: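 50 nM HP1-beta + 50 nM biotin-H3(1-18)K9me3, PBS pH 7.4, 0.01% Tween-20, 30 min RT; compound added, 30 min RT; AlphaScreen beads 10 ug/mL final, 30 min dark; luminescence read.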

[11] = target: Methanococcus maripaludis chaperonin (MmCpn) (UniProt Q6LX38); assay: High-Throughput Screening for Modulators of Cytosolic Chaperonin Activity: MmCpn Primary Screen (AID 488978);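 further: 50 nM MmCpn enzyme hydrolysing 30 µM ATP at 37 °C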
How it was run: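 ADP formation read by HTRF Transcreener, 665/590 nm emission after 320 nm excitation. Enzyme: archaeal chaperonin at 50 nM final; substrate ATP 30 uM final; 10 min, 37C, after 5 min compound preincubation at RT.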

[12] = target: D(1A) dopamine receptor (Homo sapiens) (UniProt P21728); assay: HTS Assay for Allosteric Agonists of the Human D1 Dopamine Receptor: Primary Screen for Agonists (AID 488981); further: potency means the concentration at half of the fitted maximal effect
Chain of D(1A) dopamine receptor (Homo sapiens) (P21728 whole entry, looked up): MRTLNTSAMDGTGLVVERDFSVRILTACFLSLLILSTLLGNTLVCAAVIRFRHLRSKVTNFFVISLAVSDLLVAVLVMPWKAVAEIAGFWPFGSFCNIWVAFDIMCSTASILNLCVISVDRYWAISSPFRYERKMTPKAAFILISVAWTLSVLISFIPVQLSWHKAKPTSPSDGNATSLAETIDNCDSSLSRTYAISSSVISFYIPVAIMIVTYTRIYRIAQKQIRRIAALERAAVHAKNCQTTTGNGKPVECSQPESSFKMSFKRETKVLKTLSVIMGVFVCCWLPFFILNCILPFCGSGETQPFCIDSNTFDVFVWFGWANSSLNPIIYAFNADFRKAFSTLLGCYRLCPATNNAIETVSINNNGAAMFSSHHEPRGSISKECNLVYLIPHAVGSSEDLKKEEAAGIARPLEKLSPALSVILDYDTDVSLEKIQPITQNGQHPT
How it was run: (§1)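 Calcium flux in an inducible, force-coupled HEK293 Trex D1 line (overnight at 30 C): agonist mode is the 180 s kinetic read after compound; potentiator mode is the following 180 s read after dopamine at EC20.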

[13] = target: D(1A) dopamine receptor (Homo sapiens) (UniProt P21728); assay: HTS Assay for Allosteric Agonists of the Human D1 Dopamine Receptor: Primary Screen for Potentiators (AID 488982); further: potency means the concentration at half of the fitted maximal effect
How it was run: as §1

[14] = target: ATP-dependent 6-phosphofructokinase (Trypanosoma brucei brucei) (UniProt O15648); assay: qHTS Validation Assay to Find Inhibitors of T. brucei phosphofructokinase (AID 485368)
Chain of ATP-dependent 6-phosphofructokinase (Trypanosoma brucei brucei) (O15648 whole entry, looked up): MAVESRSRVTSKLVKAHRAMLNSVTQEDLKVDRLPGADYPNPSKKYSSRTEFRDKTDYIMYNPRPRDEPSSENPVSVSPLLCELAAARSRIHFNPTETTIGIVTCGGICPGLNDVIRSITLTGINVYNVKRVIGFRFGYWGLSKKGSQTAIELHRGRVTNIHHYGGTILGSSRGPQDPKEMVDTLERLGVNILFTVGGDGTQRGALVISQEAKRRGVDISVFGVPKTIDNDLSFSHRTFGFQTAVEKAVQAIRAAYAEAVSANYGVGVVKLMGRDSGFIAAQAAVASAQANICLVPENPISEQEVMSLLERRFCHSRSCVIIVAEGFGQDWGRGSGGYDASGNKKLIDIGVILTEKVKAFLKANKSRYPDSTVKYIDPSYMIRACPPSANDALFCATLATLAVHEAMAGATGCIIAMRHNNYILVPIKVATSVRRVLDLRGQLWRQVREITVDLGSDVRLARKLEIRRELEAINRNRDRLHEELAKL
How it was run: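 Activity was read as ADP production by luminescence (ADP-Glo) after 45 min at room temperature. The enzyme was 1.25nM PFK in 0.1M TEA pH 8.0 with 0.5 mM F6P, 0.1mM ATP and 5 mM MgCl2. Compounds were titrated up to 57 uM and % activity normalized to no-enzyme and full-enzyme controls.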

[15] = target: M-phase phosphoprotein 8 (Homo sapiens) (UniProt Q99549); assay: qHTS Validation Assay for Inhibitors for MPP8 Chromodomain Interactions with Methylated Histone Tails (AID 488949);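 further: AlphaScreen signal from MPP8 chromodomain bound to biotinylated H3K9me3 peptide; top concentration of the series differs between compounds; nearly all actives have a fitted effect of over 55% in size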
Chain of M-phase phosphoprotein 8 (Homo sapiens) (Q99549 whole entry, looked up): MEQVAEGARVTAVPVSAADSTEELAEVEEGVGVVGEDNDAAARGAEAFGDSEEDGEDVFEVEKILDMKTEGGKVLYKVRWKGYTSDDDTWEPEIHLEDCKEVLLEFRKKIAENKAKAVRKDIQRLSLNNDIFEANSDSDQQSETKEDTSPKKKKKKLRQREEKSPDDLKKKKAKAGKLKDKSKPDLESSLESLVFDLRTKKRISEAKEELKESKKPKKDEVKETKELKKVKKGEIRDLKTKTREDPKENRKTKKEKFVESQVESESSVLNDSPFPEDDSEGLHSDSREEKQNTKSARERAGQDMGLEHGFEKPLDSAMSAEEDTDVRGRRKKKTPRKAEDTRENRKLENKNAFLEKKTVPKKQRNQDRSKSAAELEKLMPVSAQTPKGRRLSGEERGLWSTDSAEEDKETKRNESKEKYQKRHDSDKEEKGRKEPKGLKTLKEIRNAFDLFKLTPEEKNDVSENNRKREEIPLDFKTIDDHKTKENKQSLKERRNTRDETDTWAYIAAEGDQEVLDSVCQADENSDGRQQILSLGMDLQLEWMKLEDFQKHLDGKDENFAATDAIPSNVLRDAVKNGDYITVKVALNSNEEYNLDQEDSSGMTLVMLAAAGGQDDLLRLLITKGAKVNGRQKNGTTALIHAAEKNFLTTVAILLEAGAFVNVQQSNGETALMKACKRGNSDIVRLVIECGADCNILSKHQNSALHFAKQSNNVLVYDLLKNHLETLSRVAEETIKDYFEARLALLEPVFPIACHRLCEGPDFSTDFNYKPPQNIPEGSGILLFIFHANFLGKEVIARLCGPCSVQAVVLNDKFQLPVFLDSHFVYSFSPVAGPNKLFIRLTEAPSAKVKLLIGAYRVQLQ
How it was run: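 AlphaScreen read-out: streptavidin donor and nickel chelate acceptor beads (final 10 ug/mL), 30 min in the dark at RT. Complex of 50 nM MPP8 and 50 nM b-H3(1-18)K9me3 peptide had been exposed to compounds for 30 min beforehand.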

[16] = Quantitative high throughput screen for delayed death inhibitors of the malarial parasite plastid, 96 hour incubation (AID 488745); further: nearly all actives have a fitted effect of over 70% in size; further: potency means the concentration at half of the fitted maximal effect
How it was run: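 Infected erythrocytes were added to compound in Albumax-supplemented RPMI 1640 at 0.1% parasitemia and 2% hematocrit (final), incubated 96 h at 37 C under 5% CO2, then luciferase reagent was added and luminescence measured.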

[17] = Quantitative high throughput screen for delayed death inhibitors of the malarial parasite plastid, 48 hour incubation (AID 488752); further: nearly all actives have a fitted effect of over 65% in size; further: potency means the concentration at half of the fitted maximal effect
How it was run: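 Readout is firefly luciferase luminescence from a reporter integrated into the parasite genome, with lower signal taken as inhibited growth. Infected red cells (0.1% parasitemia, 2% hematocrit final) are cultured with compound for one 48 h cycle at 37 C.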

[18] = Validation screen for small molecules that induce DNA re-replication in MCF 10A normal breast cells (AID 463097); further: nearly all actives have a fitted effect of over 60% in size; further: potency means the concentration at half of the fitted maximal effect
How it was run: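 250 MCF 10A cells/well; compound pin-transferred; 48 hr, 37 C, 5% CO2; Hoechst 40 min; imaged 405/500-530 nm. Hits = more high-intensity nuclei.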

[19] = target: Transient receptor potential cation channel subfamily V member 1 (Homo sapiens) (UniProt Q8NER1); assay: HTS Assay for Compounds that Act as Enhancers of the Vanilloid Receptor 1 (AID 488979)
Chain of Transient receptor potential cation channel subfamily V member 1 (Homo sapiens) (Q8NER1 whole entry, looked up): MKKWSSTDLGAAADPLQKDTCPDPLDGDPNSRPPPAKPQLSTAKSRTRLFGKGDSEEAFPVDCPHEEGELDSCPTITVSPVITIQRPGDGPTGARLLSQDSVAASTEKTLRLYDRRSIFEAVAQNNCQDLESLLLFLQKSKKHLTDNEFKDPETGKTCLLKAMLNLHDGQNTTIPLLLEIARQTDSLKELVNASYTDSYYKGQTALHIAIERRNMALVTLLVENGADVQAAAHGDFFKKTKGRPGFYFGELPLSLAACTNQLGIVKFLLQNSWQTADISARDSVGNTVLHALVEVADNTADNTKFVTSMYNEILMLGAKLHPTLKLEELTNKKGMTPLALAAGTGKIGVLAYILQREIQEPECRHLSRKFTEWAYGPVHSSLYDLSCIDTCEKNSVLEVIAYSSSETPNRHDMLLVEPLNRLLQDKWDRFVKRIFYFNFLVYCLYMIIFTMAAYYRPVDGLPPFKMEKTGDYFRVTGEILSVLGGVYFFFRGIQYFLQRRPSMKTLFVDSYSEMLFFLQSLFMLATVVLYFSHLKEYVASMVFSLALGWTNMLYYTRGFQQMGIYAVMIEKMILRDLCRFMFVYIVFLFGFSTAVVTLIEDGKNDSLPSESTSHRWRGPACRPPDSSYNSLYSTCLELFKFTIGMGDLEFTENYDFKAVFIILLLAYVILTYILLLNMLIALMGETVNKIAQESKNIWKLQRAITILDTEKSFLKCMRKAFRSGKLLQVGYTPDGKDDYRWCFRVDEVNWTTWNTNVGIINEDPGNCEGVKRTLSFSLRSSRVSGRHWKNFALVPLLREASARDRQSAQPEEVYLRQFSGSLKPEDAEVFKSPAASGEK
How it was run: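 Calcium influx kinetics via Fluo-8 (480/520 nm) in TRPV1-expressing cells, 2000/well cultured overnight at 35.5C. Compound-alone read 3 min (agonist phase), followed by EC20 capsaicin challenge for 2 min (enhancer phase).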

[20] = target: Thyrotropin receptor (Homo sapiens) (UniProt P16473); assay: qHTS Assay for Antagonists of the Thyroid Stimulating Hormone Receptor (AID 488980); further: series mostly up to about 58 µM
Chain of Thyrotropin receptor (Homo sapiens) (P16473 whole entry, looked up): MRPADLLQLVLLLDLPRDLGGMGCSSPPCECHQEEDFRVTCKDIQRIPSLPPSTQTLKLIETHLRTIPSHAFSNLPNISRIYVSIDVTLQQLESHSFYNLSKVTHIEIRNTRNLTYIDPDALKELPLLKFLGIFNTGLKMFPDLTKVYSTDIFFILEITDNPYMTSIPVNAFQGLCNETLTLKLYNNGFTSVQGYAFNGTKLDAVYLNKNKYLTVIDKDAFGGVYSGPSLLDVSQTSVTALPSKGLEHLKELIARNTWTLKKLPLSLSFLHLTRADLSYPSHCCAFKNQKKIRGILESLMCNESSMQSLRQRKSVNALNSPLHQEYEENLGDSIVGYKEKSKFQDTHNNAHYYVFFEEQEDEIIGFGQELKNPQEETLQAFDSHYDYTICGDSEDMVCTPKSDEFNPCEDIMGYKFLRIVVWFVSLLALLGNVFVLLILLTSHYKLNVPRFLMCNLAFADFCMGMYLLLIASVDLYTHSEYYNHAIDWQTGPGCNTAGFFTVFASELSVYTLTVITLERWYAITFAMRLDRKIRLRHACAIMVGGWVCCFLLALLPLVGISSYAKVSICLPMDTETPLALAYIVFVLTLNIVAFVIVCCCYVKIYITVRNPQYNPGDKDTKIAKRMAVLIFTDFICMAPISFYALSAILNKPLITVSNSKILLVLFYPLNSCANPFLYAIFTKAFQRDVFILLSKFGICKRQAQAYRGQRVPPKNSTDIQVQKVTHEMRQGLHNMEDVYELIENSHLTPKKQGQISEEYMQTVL
How it was run: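 TSHR-HEK293 cells; 70 uM RO 20-1724 PDE inhibitor; compound + EC80 TSH (4 nM final); anti-cAMP cryptate antibody/cAMP-d2 in lysis buffer, 30 min RT; HTRF 665/620 nm read.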

| SMILES | Potency [1] | Potency [2] | Potency [3] | outcome [4] | Potency [5] | outcome [6] | outcome [7] | Potency [8] | Potency [9] | Potency [10] | outcome [11] | Potency [12] | Potency [13] | Potency [14] | Potency [15] | Potency [16] | Potency [17] | Potency [18] | outcome [19] | outcome [20] |
| --- | --- | --- | --- | --- | --- | --- | --- | --- | --- | --- | --- | --- | --- | --- | --- | --- | --- | --- | --- | --- |
| COc1cc2nc(N(C)CCCNC(=O)C3CCCO3)nc(N)c2cc1OC (configuration not stated) | inactive | inactive | inactive | inactive | inactive | inactive | inactive | inactive | inactive | inactive | inactive | inactive | inactive | – | – | – | – | – | – | – |
| C[C@H]1c2cccc(O)c2C(O)=C2C(=O)[C@]3(O)C(O)=C(C(N)=O)C(=O)[C@@H](N(C)C)[C@@H]3[C@@H](O)[C@@H]21 | inactive | inactive | inactive | inactive | inactive | inactive | inactive | inactive | 23.8 µM (active) | – | inactive | inactive | – | inactive | inactive | – | – | – | – | – |
| CC(CCc1ccc(O)cc1)NCCc1ccc(O)c(O)c1 (configuration not stated) | inactive | inactive | inactive | inactive | inactive | inactive | inactive | inactive | inactive | – | inactive | – | – | inactive | inactive | 5.86 µM (active) | 13.1 µM (active) | – | – | – |
| CC[N+](CC)(CC)CCOc1cccc(OCC[N+](CC)(CC)CC)c1OCC[N+](CC)(CC)CC | inactive | inactive | inactive | inactive | inactive | inactive | inactive | – | inactive | – | inactive | – | inactive | – | – | – | inactive | inactive | inactive | inactive |
| COc1ccc(CCN(C)CCCC(C#N)(c2ccc(OC)c(OC)c2)C(C)C)cc1OC (configuration not stated) | inactive | – | inactive | inactive | – | inactive | – | – | – | – | inactive | – | inactive | – | – | – | – | inactive | – | – |
| Cc1cn([C@H]2C=C[C@@H](CO)O2)c(=O)[nH]c1=O | inactive | inactive | inactive | inactive | inactive | inactive | inactive | inactive | inactive | inactive | inactive | inactive | inactive | – | inactive | – | inactive | inactive | – | inactive |
| OCCN(CCO)c1nc(N2CCCCC2)c2nc(N(CCO)CCO)nc(N3CCCCC3)c2n1 | inactive | – | inactive | – | – | inactive | inactive | inactive | inactive | inactive | inactive | 10 µM (active) | 2.91 µM (active) | inactive | inactive | 10.4 µM (active) | 9.28 µM (active) | 12.6 µM (active) | – | – |
| CC(C)NCC(O)COc1ccc(CCOCC2CC2)cc1 (configuration not stated) | inactive | inactive | inactive | inactive | inactive | – | inactive | inactive | inactive | inactive | inactive | – | inactive | inactive | – | – | inactive | inactive | – | – |
| CN1C2CCC1CC(OC(=O)C(CO)c1ccccc1)C2 (configuration not stated) | inactive | – | inactive | inactive | inactive | inactive | – | – | – | – | inactive | – | inactive | inactive | inactive | inactive | inactive | inactive | – | – |
| Nc1c2c(nc3ccccc13)CCCC2 | inactive | inactive | inactive | inactive | inactive | – | – | inactive | inactive | inactive | inactive | inactive | inactive | inactive | inactive | – | – | inactive | inactive | – |
| O=C(Nc1ccc([N+](=O)[O-])cc1Cl)c1cc(Cl)ccc1O | 1.17 µM (active) | inactive | inactive | inactive | – | inactive | inactive | inactive | inactive | inactive | inactive | inactive | inactive | inactive | – | – | – | 0.316 µM (active) | – | – |
| COc1ccccc1OCC(O)CN1CCN(CC(=O)Nc2c(C)cccc2C)CC1 (configuration not stated) | inactive | inactive | inactive | inactive | – | inactive | – | inactive | inactive | inactive | inactive | – | inactive | inactive | – | inactive | inactive | inactive | – | – |
| O=C1N(c2ccccc2)c2ccccc2C1(Cc1ccncc1)Cc1ccncc1 | inactive | inactive | inactive | inactive | – | inactive | inactive | inactive | inactive | inactive | inactive | inactive | inactive | – | inactive | – | – | inactive | inactive | – |
| CC(C)NCC(O)c1ccc(O)c(O)c1 (configuration not stated) | 13.1 µM (active) | inactive | inactive | inactive | inactive | – | inactive | – | inactive | 0.0106 µM (active) | inactive | inactive | inactive | – | – | inactive | inactive | inactive | – | – |
| Cn1c(=O)c2[nH]cnc2n(C)c1=O | inactive | inactive | inactive | inactive | – | inactive | inactive | inactive | inactive | inactive | inactive | – | inactive | – | inactive | inactive | inactive | inactive | – | inactive |
